Source: PubChem
In the library only some 2.4% were active in any assay of this set; here they are far more common.
ELG1 DNA repair: qHTS screen for small molecules that inhibit ELG1-dependent DNA repair in human embryonic kidney (HEK293T) cells expressing luciferase-tagged ELG1; HEK293T ELG1-luciferase reporter, luminescence, 16 h; DNA damage induced by 5-fluorouridine; Potency, µM (top dose mostly 46.1 µM), most hits filed as inhibitors; 330,000 tested, 2.3% active; AID 504467, 2011; further: nearly all actives have a fitted effect of over 55% in size
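Quantitative HTS, concentration-response format. 2,000 cells/well co-treated with 5-fluorouridine and compound, 16 hr in 5% CO2 at 37 °C; ONE-Glo luminescence read after 30 min.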
Rango dissoc inh: qHTS Assay for Inhibitors of RanGTP induced Rango (Ran-regulated importin-beta cargo) - Importin beta complex dissociation; Biochemical FRET Rango-importin beta, RanGTP-induced dissociation; Potency, µM (top dose mostly 46.1 µM); 340,000 tested, 0.071% active; AID 540253, 2011; calls by dose curve; further: nearly all actives have a fitted effect of over 45% in size
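Compounds preincubate 5 min with complex of recombinant Rango and importin beta in PBS with 1 mM DTT. Ran (0.6 uM) loaded with 2 mM GTP plus 0.2 uM RCC1 starts dissociation; FRET is recorded 45 min later.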
Rango complex inh: qHTS Assay for Inhibitors of Rango (Ran-regulated importin-beta cargo) - Importin beta complex formation | Importin subunit beta-1 (Homo sapiens), Q14974 | Rango CFP/YFP FRET sensor + importin beta, 45 min | Potency, µM (series often up to 92.2 µM) | 340,000 tested, 0.031% active | AID 540263, 2011; calls by dose curve; further: nearly all actives have a fitted effect of over 15% in size
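Inhibition scored from the CFP 486 nm/YFP 530 nm FRET ratio 45 min after adding 0.125 microM importin beta to 50 nM Rango biosensor preincubated 5 min with compound (room temperature, PBS with DTT, Tween-20, BSA). No-importin wells as positive control.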
PKM2 act: qHTS Assay for Activators of Human Muscle isoform 2 Pyruvate Kinase | Pyruvate kinase PKM (Homo sapiens), P14618 | purified PKM2, Kinase-Glo ATP luminescence, activation; response scale: 0% is enzyme alone, no compound | Potency, µM (series often up to 57.5 µM), most hits filed as activators | 260,000 tested, 0.34% active | AID 1631, 2009; further: nearly all actives have a fitted effect of over 55% in size
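Purified hPK-M2 (>95% pure) converted ADP (0.1 mM final) to ATP with 0.5 mM PEP in 50 mM imidazole pH7.2, KCl, MgCl2, Tween 20, BSA; 1 h at room temperature. ATP detected by Kinase-Glo luminescence.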
Tb PFK inh: qHTS Assay to Find Inhibitors of T. brucei phosphofructokinase | T. brucei PFK, ADP-Glo luminescence | 330,000 tested, 0.17% active | Potency, µM (highest dose often 57.5 µM), hits mostly inhibitors | ATP-dependent 6-phosphofructokinase (Trypanosoma brucei brucei), O15648; further: nearly all actives have a fitted effect of over 60% in size
Target sequence (O15648 whole entry, looked up): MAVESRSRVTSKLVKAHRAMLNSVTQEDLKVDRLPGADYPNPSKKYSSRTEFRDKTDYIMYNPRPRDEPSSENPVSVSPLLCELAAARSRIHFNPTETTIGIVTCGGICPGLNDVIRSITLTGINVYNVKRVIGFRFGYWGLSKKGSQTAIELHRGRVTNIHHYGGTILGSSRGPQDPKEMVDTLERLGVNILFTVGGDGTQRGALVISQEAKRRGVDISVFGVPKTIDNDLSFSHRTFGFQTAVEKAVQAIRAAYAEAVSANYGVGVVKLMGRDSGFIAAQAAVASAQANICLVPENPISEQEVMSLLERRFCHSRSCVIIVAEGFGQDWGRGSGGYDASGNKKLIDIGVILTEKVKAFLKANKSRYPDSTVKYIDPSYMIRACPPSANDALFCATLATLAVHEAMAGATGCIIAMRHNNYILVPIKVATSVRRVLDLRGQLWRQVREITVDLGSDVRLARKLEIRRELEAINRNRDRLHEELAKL
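PFK 1.25 nM, F6P 0.5 mM, ATP 0.1 mM, 0.1 M TEA pH 8.0, 5 mM MgCl2, 0.01% Tween20, 0.1% BSA; 45 min RT. ADP-Glo readout. qHTS titration up to 57 uM; curves fitted, compounds curve-classed.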
PGK inhibitor: qHTS Assay to Find Inhibitors of Phosphoglycerate Kinase; PGK/GAPDH coupled, Kinase-Glo luminescence, 60 min; Potency, µM (series often up to 57.5 µM), hits mostly inhibitors; 380,000 tested, 0.043% active; AID 602233, 2012; further: nearly all actives have a fitted effect of over 60% in size
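Recombinant glycosomal PGK reaction used 1,3-bisphosphoglycerate generated in-well by GAPDH (100nM final) in 100mM TEA pH 7.6, 5mM MgCl2, 0.01% Tween-20. After 60 minutes at room temperature, ATP was read by Kinase-Glo Plus luminescence end-point.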
Numbers stand for hits; – = inactive; ? = inconclusive; · = no result shown. Unless noted, the call rests on the fitted dose curve; in most records, active means well fitted curve in the direction sought with a large enough effect; inconclusive means small, poorly fitted or top-dose-only effect, or another doubt; inactive means no such curve, though single readings can be large; an effect the other way counts as inactive or inconclusive.

SMILES	ELG1 DNA repair	Rango dissoc inh	Rango complex inh	PKM2 act	Tb PFK inh	PGK inhibitor
O=C1CCN(Cc2ccc(Br)cc2)CCN1[C@H](CO)Cc1ccccc1	–	–	–	–	–	–
CCOC(=O)CCN(c1ccccc1)S(=O)(=O)c1ccc(-c2ccc(=O)[nH]n2)s1	–	–	–	–	–	–
CCOC(=O)N1CCN(Cc2nc3c(c(=O)n(C)c(=O)n3C)n2Cc2ccc(F)cc2)CC1	?	–	–	–	–	–
O=C(NCC1COCCO1)c1ccc2nc(Cc3cccc(Cl)c3)oc2c1 (stereo not given)	–	–	–	–	15.1µM	–
COc1ccc(NC(=O)c2cc(-c3ccccc3Cl)on2)cc1	?	–	–	–	–	–
Cc1ccc(CNC(=O)c2ccccc2NC(=O)c2nsc3ccccc23)cc1	·	·	·	·	·	–
Cc1ccc(O)c(C(=O)c2cnc3c(c2)COc2ccc(C)cc2-3)c1	?	–	–	–	–	–
COC(=O)[C@@]1(Cc2ccc(OC)cc2)[C@H]2c3cc(C(=O)N(C)C)n(Cc4ccc(C)o4)c3C[C@H]2CN1C(=O)c1ccccc1	·	·	·	8.9µM	·	·
COc1ccccc1CNC(=O)c1nnn(CC(=O)Nc2c(C)cccc2C)c1N	·	·	·	·	·	–
COc1ccc(-c2csc(/C(C#N)=C\c3ccc(O)c([N+](=O)[O-])c3)n2)cc1OC	15µM	–	–	–	–	–
CCOc1ccc(Nc2cc(C)nc3ccc(C)cc23)cc1	·	–	–	·	·	–
O=C(CCc1ccc(O)c(O)c1)N/N=C/c1ccc2c(c1)OCO2	5.8µM	–	–	–	4.26µM	–
Cc1ccc(NC(=O)CN(C)C(=O)C2CC(=O)N(Cc3ccccc3)C2)cc1 (stereo not given)	–	–	–	–	–	–
COc1ccc(CCNC(=O)c2cc(S(=O)(=O)N3CCC4(CC3)OCCO4)ccc2F)cc1OC	9.2µM	–	–	–	–	–
COc1ccc(CNCC(=O)Nc2cc(OC)cc(OC)c2)cc1	?	–	–	·	–	·
Cn1c(=O)c2c(nc(CN3CCN(c4ccccc4)CC3)n2Cc2c(F)cccc2Cl)n(C)c1=O	10µM	–	–	–	–	–
COc1ccc(-c2cc(C(F)(F)F)n3nc(C(=O)N4CCN5CCCC5C4)cc3n2)cc1OC (stereo not given)	–	?	?	·	–	–
COc1ccc(S(=O)(=O)N2CCSC2c2ccc(OC)c(OC)c2)cc1 (stereo not given)	23.1µM	–	–	–	–	–
CN(CC(=O)Nc1ccccc1Br)C(=O)CN1CCN(Cc2cccc(Cl)c2)CC1	18.3µM	–	–	·	–	–
COc1cc(NC(=O)COC(=O)c2ccc(C)c(S(=O)(=O)N3CCCCC3)c2)c(C)cc1[N+](=O)[O-]	8.2µM	–	–	–	–	–
CN(C(=O)CSc1nc2ccccc2[nH]1)C1CCS(=O)(=O)C1 (stereo not given)	–	–	–	·	–	–
COc1ccc(O)c(/C=N/NC(=O)c2ccc(OCc3cccc(Br)c3)cc2)c1	3.66µM	–	–	–	–	–
O=C(NC1CC(=O)N(c2cccc(F)c2)C1)C1CC1 (stereo not given)	·	·	·	·	·	–
CCOC(=O)c1ccc(N2C(=O)c3[nH]nc(-c4ccccc4)c3C2c2cccs2)cc1 (stereo not given)	·	·	·	·	·	–
COc1ccc(NC(=O)C2CCN(Cc3cnn(-c4ccccc4)c3-n3cccc3)CC2)cc1OC	·	–	–	–	·	–
SMILES	ELG1 DNA repair	Rango dissoc inh	Rango complex inh	PKM2 act	Tb PFK inh	PGK inhibitor
CCC(C)NC(=O)Cn1c(=O)n(CCCCCC(=O)NCc2ccccc2Cl)c(=O)c2sccc21 (stereo not given)	·	·	·	·	·	–
COC(=O)c1cc(CN2CCN(c3ccccc3C)CC2)ccc1O	23µM	–	–	–	–	–
c1ccc(-c2oc3ncnc(NCCCN4CCOCC4)c3c2-c2ccccc2)cc1	?	–	–	–	–	–
O=C(COC(=O)CC(c1ccccc1)c1ccccc1)NCc1ccc(Cl)cc1	16µM	–	–	–	–	–
COc1cc(C#Cc2c(-c3cncn3C)n(C)c3ccc(Br)cc23)cc(OC)c1	9.2µM	–	–	·	–	–
CCOc1ccc(OCCC(=O)OCC(=O)N2CCN(c3ccc(OC)cc3)CC2)cc1	–	–	?	·	–	–
Oc1ccccc1-c1nc(NCC2CCCO2)c2ccccc2n1 (stereo not given)	23.1µM	–	?	–	–	–
Cc1cccc(OCCn2cc(/C=N/NC(=O)c3ccncc3)c3ccccc32)c1	21µM	–	–	–	–	–
C/C(=C\c1ccccc1)C(=O)N1CCN(Cc2ccc3c(c2)OCO3)CC1	7.3µM	–	–	–	–	–
CCOc1ccc(CN(C)C(C)C(=O)Nc2ccc([N+](=O)[O-])cc2Cl)cc1OC (stereo not given)	14.6µM	–	–	–	–	–
O=[N+]([O-])c1ccc(O)c(-c2ccnc3cc(-c4ccccc4)nn23)c1	·	·	·	·	·	–
COc1ccc(/C=C/C(=O)Nc2ccc3nc4n(c(=O)c3c2)CCCC4)cc1	?	–	?	–	–	–
CNc1snc(C)c1C(=O)OCC(=O)Nc1ccc(C)cc1F	13µM	–	–	·	–	–
COc1ccc(S(=O)(=O)N2CCN(c3ccc4nnc(-c5ccc(F)cc5)n4n3)CC2)cc1	18µM	–	–	–	–	–
CN(Cc1ccccc1)C(=O)COC(=O)/C=C/c1ccco1	–	–	–	–	–	–
O=C(c1ccc(Oc2ccc([N+](=O)[O-])cc2)cc1)N1CCCCCC1	?	–	–	–	–	–
COc1ccc(NC(=O)CCNC(=O)C2CCN(S(=O)(=O)c3ccc(F)cc3)CC2)cc1OC	–	–	–	4.5µM	–	–
CC1=C(C(=O)N(C)C)C(c2ccc(C)s2)NC(=S)N1 (stereo not given)	–	–	–	–	–	–
